PME-1 inh = PME-1 (human) inhibition; recombinant PME-1, FP-Rh probe fluorescence polarization; 0.53% of 320,000 active; AID 2130; Q9Y570; inhibition, % at 5.9 µM;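 active = inhibition above the campaign mean of all compounds plus 3 SD, cut at about 26% in these data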;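 note: competitive labeling of PME-1 active site by serine hydrolase directed probe; inhibitors block probe labeling so polarization falls and inhibition rises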
Fam108B counter = Fam108B inhibition, counter-screen for RBBP9 inhibitors; recombinant Fam108B, FP-Rh probe fluorescence polarization; inhibition, % at 9.51 µM; 0.33% of 300,000 active; AID 1947;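 active = inhibition above the screen mean inhibition plus 3 SD, computed separately per campaign, cut at about 18% in these data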;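 note: inhibitors lower polarization as less probe binds the enzyme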
LYPLA1 counter = LYPLA1 (human) inhibition in PME1 counter-screen; inhibition, % at 5.9 µM; O75608; AID 2174; recombinant LYPLA1, FP-Rh probe fluorescence polarization; 0.16% of 320,000 active;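 active = inhibition above the mean of all tested compounds plus 3 SD, set per campaign, cut at about 14% in these data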;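 note: inhibitors block serine hydrolase probe labeling of LYPLA1 so polarization falls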
Target sequence (O75608 whole entry, looked up): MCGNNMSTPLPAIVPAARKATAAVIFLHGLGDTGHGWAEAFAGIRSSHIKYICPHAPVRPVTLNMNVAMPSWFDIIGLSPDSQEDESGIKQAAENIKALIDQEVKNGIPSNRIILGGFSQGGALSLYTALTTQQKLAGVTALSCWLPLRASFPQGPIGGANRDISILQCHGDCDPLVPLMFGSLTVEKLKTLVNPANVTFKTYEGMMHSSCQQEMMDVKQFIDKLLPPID
GSTO1 inh = GSTO1 inhibition, counter-screen for RBBP9 inhibitors | recombinant GSTO1, activity-based probe fluorescence polarization | 1.1% of 300,000 active | inhibition, % at 5.96 µM | AID 1974;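 active = inhibition above the campaign mean inhibition plus 3 SD, cut at about 35% in these data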
Target sequence (P78417 whole entry, looked up): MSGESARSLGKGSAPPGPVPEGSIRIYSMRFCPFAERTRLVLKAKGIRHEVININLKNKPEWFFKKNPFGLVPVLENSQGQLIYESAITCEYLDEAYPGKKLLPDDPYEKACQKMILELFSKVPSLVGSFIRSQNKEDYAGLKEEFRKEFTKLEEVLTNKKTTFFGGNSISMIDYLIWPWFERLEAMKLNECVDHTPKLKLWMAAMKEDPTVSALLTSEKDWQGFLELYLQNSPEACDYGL
LYPLA2 counter = counter-screen for PME1 inhibitors: inhibitors of human LYPLA2. recombinant LYPLA2, FP-Rh probe fluorescence polarization. inhibition, % at 5.9 µM. O95372. 0.38% of 320,000 active;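 active = inhibition above the screen-wide mean plus 3 SD, limit set per campaign, cut at about 26% in these data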
PAD4 inh = PAD4 (human) enzyme inhibition; inhibition, % at 6.36 µM; Q9UM07; 0.41% of 330,000 active; recombinant PAD4, RCA probe fluorescence polarization;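 active = percent inhibition above a cutoff equal to the mean of all tested compounds plus 3 SD, cut at about 15% in these data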
Each line names hits and unclear results; the compound was inactive in the other large screens. Compounds with a hit are over-represented: about 1.8% of the library has one in this group of screens.

CC(C)CN=C(NS(=O)(=O)c1ccccc1)C(Cl)(Cl)Cl	GSTO1 inh 78
COc1ccc(CNC(=O)c2ccncc2)cc1	none
CCc1cc2ccccc2nc1Cl	none
c1ccc(-c2ccc(C3CCCN3)cc2)cc1 (centres undefined)	PME-1 inh 33
CC(=O)c1sc(N/N=C\c2ccc(Br)cc2)nc1C	PME-1 inh 27
COc1ccc(NC2=C(NCCO)C(=O)c3ccccc3C2=O)cc1	GSTO1 inh 44
COc1cc(C)nc(NC(=O)NC(=O)c2ccc(C(F)(F)F)cc2)n1	none
COc1ccc2cc3c(N)c(C(=O)NCc4ccco4)sc3nc2c1	PME-1 inh 35
COc1ccc(-n2c(C)cc(=O)[nH]c2=O)cc1	none
CNc1ccc(Br)cc(C(=O)/C=C/c2ccc(OC)cc2OC)c1=O	GSTO1 inh 36
CC(C)(C)OC(=O)C[C@H]1C/C=C\C[C@@H](CC(=O)N[C@@H](CO)Cc2ccccc2)C(=O)NC[C@H](c2ccccc2)OC1=O	none (no result: PME-1 inh, Fam108B counter, LYPLA1 counter, GSTO1 inh, LYPLA2 counter)
O=C(c1ccc(S(=O)(=O)Cc2ccccc2F)c([N+](=O)[O-])c1)N1CCCCCC1	none
COc1ccc(OC)c(NC(=O)C2CCN(S(=O)(=O)c3cccs3)CC2)c1	none
O=c1[nH][nH]c(-c2ccccc2O)c1C(C[N+](=O)[O-])c1cccc(Cl)c1 (centres undefined)	GSTO1 inh 36
Cn1cc(C(=O)c2ccc(Cl)cc2Cl)cc1C(=O)N/N=C(\N)COc1ccc(Cl)cc1Cl	none
O=C(O)/C=C/C(=O)Nc1ccc2c(c1)C(=O)c1ccccc1C2=O	GSTO1 inh 37
Cc1ccc(S(=O)(=O)NCCC(=O)NNC(=O)COc2ccccc2Cl)cc1C	none (no result: Fam108B counter, GSTO1 inh)
COc1ccc(CN2CCN(Cc3csc(C(C)=O)c3)CC2CCO)c(C)c1C (centres undefined)	none
N#CC1(C#N)COC23CCCCC2C1(C#N)C(=N)O3 (centres undefined)	none
O=[N+]([O-])c1c(NCCCO)cc(SCc2ccco2)c2nonc12	GSTO1 inh 35
Cc1cc(C)n(CCOc2ccc(Br)cc2)n1	none
COC(=O)c1ccc(NC(=O)Nc2ccc(OC)cc2)cc1	PME-1 inh 29
Cn1c2ccccc2c2cc(/C=N/NC(=O)c3ccc(N)cc3)ccc21	PME-1 inh 40
CC1CCN(C(=O)c2ccc(SCc3ccccc3F)c([N+](=O)[O-])c2)CC1	LYPLA2 counter 34
COc1ccc(S(=O)(=O)N2CCCCCC2)cc1NC(=O)Cc1cc(OC)c(OC)c(OC)c1	PME-1 inh 57
CCCOc1ccc(Oc2ccc(S(=O)(=O)N3CCN(C)CC3)cn2)cc1	none
Cc1ccc2c(c1)sc[n+]2Cc1ccccc1	PAD4 inh 22
O=S(=O)(Nc1cccnc1Cl)c1ccc(F)cc1	none
Oc1ccc(N=C/C=C/c2cccc(Br)c2)cc1-c1nc2ccccc2s1	GSTO1 inh 35
O=C(N/N=C/c1c(O)ccc2ccccc12)Nc1ccccc1	PME-1 inh 28
N=C1/C(=C\c2coc3ccccc3c2=O)C(=O)N=C2SC=CN12	none
Cc1cc(C)nc(SCNC(=O)c2ccc(F)cc2)n1	GSTO1 inh 36
O=c1oc2c3c4c(cc2s1)CCCN4CCC3	GSTO1 inh 51
CC(C)(C)OC(=O)NCCCC1=CC2=CC(=O)C(C)(OC(=O)c3ccc(Cl)nc3)C(=O)C2=CO1 (centres undefined)	LYPLA1 counter 18, PAD4 inh 25
CC(C)c1ccc2[nH]c(O)c(N=NC(=O)c3cccc(S(=O)(=O)N4CCCCC4)c3)c2c1	PME-1 inh 53
CNc1ccc(Br)cc(C(=O)/C=C/c2ccc(Cl)cc2Cl)c1=O	GSTO1 inh 35
O=C(O)c1ccc(N/N=C/c2cn(Cc3ccccc3F)c3ccccc23)cc1	PME-1 inh 29
CNS(=O)(=O)c1cccc(C(=O)OCC(=O)c2ccc3[nH]c(=O)[nH]c3c2)c1	none (no result: PME-1 inh, Fam108B counter, LYPLA1 counter, GSTO1 inh, LYPLA2 counter)
CCn1c(C)nc2cc(C(=O)NNC(=O)CN(C)S(=O)(=O)c3ccc(NC(C)=O)cc3)ccc21	none (no result: PME-1 inh, Fam108B counter, LYPLA1 counter, GSTO1 inh, LYPLA2 counter)
O=C(NCCC1=CCCCC1)C1CCN(S(=O)(=O)c2cccs2)CC1	PME-1 inh 28
O=c1oc2c(-c3ccc([N+](=O)[O-])cc3)cc(O)cc2s1	GSTO1 inh 78
O=C(Nc1ccc2nsnc2c1)N1CCCCC1	none
COc1ccc(N2Cc3ccc(C(=O)N/N=C\c4ccc(O)cc4O)cc3C2)cc1	PME-1 inh 48, Fam108B counter 50, LYPLA2 counter 31
O=C(N=Nc1c(O)[nH]c2ccccc12)c1cccc(S(=O)(=O)N2CCCCC2)c1	none
CCOc1ccc(NS(=O)(=O)c2ccc3[nH]cc(C(=O)N(CC)CC)c(=O)c3c2)cc1	GSTO1 inh 36
O=[N+]([O-])c1cc(F)c2cccnc2c1O	GSTO1 inh 58
O=C(CCC(F)(F)F)N1CCCC(N2CCN(c3cccc(Cl)c3)CC2)C1 (centres undefined)	LYPLA2 counter 30
Cc1ccc(N=Cc2nc(/C=C/c3cccc([N+](=O)[O-])c3)oc2O)cc1	PME-1 inh 27
CCOC(=O)c1c(OCC)[nH]c2c1cc(O)c1ccccc12	PME-1 inh 39
Cc1ccc(S(=O)(=O)N2CCCCC2)cc1NC(=O)COC(=O)c1ccc2c(c1)OCO2	PME-1 inh 40
Cc1ccc(N)cc1O	none (no result: Fam108B counter, GSTO1 inh)
CCc1ccc(-n2nc3cc(C)c(N)cc3n2)cc1	GSTO1 inh 36
Cc1cc(=O)oc2cc(OCC(=O)N(C)C3CCS(=O)(=O)C3)c(Cl)cc12 (centres undefined)	none
CC(=O)c1ccc(S(=O)(=O)N2CCN(C(=O)CN3C(=O)NC4(CCCC4)C3=O)CC2)cc1	none
CCCN(C(=O)Cn1ncc2c([nH]c3ccccc32)c1=O)c1ccccc1C	none
O=C(COc1ccccc1)Nc1ccc(NC(=O)c2ccco2)cc1	none
COc1ccc(CN(C)C(=O)c2cccc(S(=O)(=O)N3CCc4ccccc43)c2)c(OC)c1	none (no result: Fam108B counter, GSTO1 inh)
Cc1cccc(Oc2cc(N)cc([N+](=O)[O-])c2)c1	LYPLA2 counter 31
COc1ccc(-c2cc(-c3cc(OC)ccc3O)[nH]n2)cc1	PME-1 inh 66
Cc1cc(C)c(S(=O)(=O)N2CCN(C(=O)c3cc4ccccc4oc3=O)CC2)c(C)c1	none (no result: Fam108B counter, GSTO1 inh)
Cc1ccc(S(=O)(=O)N2CCOCC2)cc1NC(=O)COC(=O)CNC(=O)c1ccc(C(C)(C)C)cc1	GSTO1 inh 35
O=C(CN1CCCCC1)Nc1cccc(Oc2ccccc2)c1	none
COc1ccc([C@H]2CC(=O)C=C(c3cccc(OC(F)(F)F)c3)C2)cc1	none (no result: Fam108B counter, GSTO1 inh)
CC(C)[C@H](NC(=O)N1c2ccccc2NC(=O)[C@@H]1C(C)C)C(=O)N[C@H](Cc1ccccc1)C(=O)O	none
COC(=O)c1ccc(COc2ccccc2/C=N/NC(=O)c2cccnc2)cc1	LYPLA2 counter 36
COc1ccccc1C(=O)COC(=O)c1cccc(-n2cnnn2)c1	none (no result: Fam108B counter, GSTO1 inh)

Bioassay records as filed in PubChem.
